The entries come from a sample that favours hits as a whole.
Tb PYK inh = qHTS of Trypanosoma Brucei Inhibitors | pyruvate kinase (Trypanosoma brucei), Q57TT1 | TbPYK enzyme, Kinase-Glo Plus ATP luminescence, 45 min | Potency, µM (highest dose often 76.8 µM), inactives show top-dose activity, negative = inhibition, actives largely listed as inhibitors | actives 0.12% (n = 410,000) | AID 624173, 2012; further: potency means the concentration at half of the fitted maximal effect; on the % scale 0 is the no-effect control and ±100 the full control effect; nearly all actives have a fitted effect of over 50% in size
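Quantitative HTS: titrated library compounds versus trypanosomal pyruvate kinase in TEA buffer (pH 7.2) containing KCl, MgCl2, BSA and Tween-20. Reactions were initiated with ADP, 130 uM final. Kinase-Glo Plus luminescence was read after 45 min at RT.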
Cycloheximide cs = Cycloheximide Counterscreen for Small Molecule Inhibitors of Shiga Toxin; cell reporter, cycloheximide protein synthesis inhibition counterscreen; actives 12% (n = 300,000); max response, %; in the data active means max response mostly above about 13%, no sharp cut-off; inactive means mostly below about 14%; further: read at 38.3 µM for the half of the compounds with a filed dose; 0% is about no effect
Sm TGR block = qHTS Assay for the Inhibitors of Schistosoma Mansoni Peroxiredoxins | Schistosoma mansoni thioredoxin glutathione reductase (TGR), Q962Y6 | purified TGR, DTNB reduction, TNB absorbance 405 nm | Potency, µM (titrated, usually from 114 µM), for the others: at the top dose activity change, negative = inhibition, usual class: inhibitors | actives 3% (n = 360,000); further: potency means the concentration at half of the fitted maximal effect; on the % scale 0 is the no-effect control and ±100 the full control effect; nearly all actives have a fitted effect of over 60% in size
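Kinetic colorimetric format: TGR-catalysed, NADPH-driven DTNB reduction monitored via TNB absorbance. Enzyme dispensed at 20 nM; compound exposure 15 min at room temperature before reaction start.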
LmPK inhibitor = qHTS Assay for Inhibitors of Leishmania Mexicana Pyruvate Kinase (LmPK) | Q27686 | purified LmPK, Kinase-Glo ATP luminescence, 1 h | Potency, µM (top dose mostly 57.5 µM), inactives show at the top dose activity change, negative = inhibition, most hits filed as inhibitors | actives 0.37% (n = 290,000) | AID 1721, 2009; further: potency means the concentration at half of the fitted maximal effect; on the % scale 0 is the no-effect control and ±100 the full control effect
Target sequence (Q27686 whole entry, looked up): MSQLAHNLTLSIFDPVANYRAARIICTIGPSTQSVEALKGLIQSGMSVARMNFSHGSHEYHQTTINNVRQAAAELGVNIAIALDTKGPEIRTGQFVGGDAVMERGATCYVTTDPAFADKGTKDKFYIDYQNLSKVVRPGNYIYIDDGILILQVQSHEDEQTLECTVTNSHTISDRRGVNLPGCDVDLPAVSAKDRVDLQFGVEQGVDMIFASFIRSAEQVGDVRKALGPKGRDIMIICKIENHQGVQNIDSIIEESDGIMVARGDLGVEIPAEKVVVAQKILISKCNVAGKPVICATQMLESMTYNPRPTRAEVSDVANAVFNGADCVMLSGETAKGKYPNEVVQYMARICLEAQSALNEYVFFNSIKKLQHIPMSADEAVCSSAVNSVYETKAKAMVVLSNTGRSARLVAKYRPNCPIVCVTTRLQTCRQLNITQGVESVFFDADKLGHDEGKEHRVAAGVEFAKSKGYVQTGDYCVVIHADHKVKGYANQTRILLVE
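ATP generated from ADP (0.1 mM) and PEP (0.5 mM) by 0.1 nM LmPK over 1 h at room temperature (pH 7.2 imidazole buffer) was detected by coupled luciferase luminescence. Values were normalized to uninhibited and no-enzyme wells.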
Giardia FBPA inh-1 = qHTS Assay for Inhibitors of Fructose-1,6-bisphosphate Aldolase from Giardia Lamblia. A8B2U2. purified Giardia FBPA. Potency, µM (highest dose often 59.6 µM), for the others: at the top dose activity, negative = inhibition, hits mostly inhibitors. actives 0.71% (n = 290,000); further: potency means the concentration at half of the fitted maximal effect; on the % scale 0 is the no-effect control and ±100 the full control effect; nearly all actives have a fitted effect of over 55% in size
Target sequence (A8B2U2 whole entry, looked up): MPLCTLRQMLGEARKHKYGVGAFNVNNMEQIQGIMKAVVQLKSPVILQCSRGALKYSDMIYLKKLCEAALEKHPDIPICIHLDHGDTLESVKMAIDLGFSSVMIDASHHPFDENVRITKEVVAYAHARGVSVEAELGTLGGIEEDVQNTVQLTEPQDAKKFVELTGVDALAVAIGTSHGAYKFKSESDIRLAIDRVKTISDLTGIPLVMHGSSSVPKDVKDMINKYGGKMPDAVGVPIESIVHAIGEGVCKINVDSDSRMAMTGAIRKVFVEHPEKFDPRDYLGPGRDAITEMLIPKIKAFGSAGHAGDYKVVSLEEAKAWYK
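Giardia FBPA (40 nM reagent) was preincubated 10 min at RT with compound (up to 57.5 uM final), then substrate plus GAPDH/TPI/NAD/arsenate coupling system with diaphorase/resazurin was added; resorufin fluorescence (525/598 nm) was read after 20 min.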
Shiga toxin inh = A qHTS for Small Molecule Inhibitors of Shiga Toxin; Vero cells, Shiga toxin protein synthesis inhibition reporter; actives 9.2% (n = 290,000); inhibition, % at 38.7 µM; in the data active means inhibition mostly above about 28%, no sharp cut-off; inactive means mostly below about 43%; further: 0% is about no effect
Giardia growth = qHTS Assay for Inhibitors of Fructose-1,6-bisphosphate Aldolase from Giardia Lamblia: Giardia lamblia growth inhibition; shares compounds with Giardia FBPA inh-1; Potency, µM (highest dose often 57.5 µM), for the others: top-dose activity change, negative = inhibition, hits mostly inhibitors; actives 5% (n = 1,500); Giardia lamblia trophozoite growth inhibition;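 further: potency means the concentration at half of the fitted maximal effect; trophozoites exposed to compound for 48 h at 37 °C; on the % scale 0 is the no-effect control and ±100 the full control effect; nearly all actives have a fitted effect of over 70% in size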
Mammalian tox = qHTS Assay for Inhibitors of Fructose-1,6-bisphosphate Aldolase from Giardia Lamblia: Mammalian cellular toxicity | Potency, µM (titrated, usually from 57.5 µM), inactives show top-dose viability change, negative = toxicity, hits mostly inhibitors | shares compounds with Giardia FBPA inh-1 | mammalian cell viability counter-screen, qHTS | actives 4% (n = 1,500);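 further: Chinese hamster ovary cells used as mammalian cytotoxicity surrogate; viability measured as cellular ATP by luminescence; potency means the concentration at half of the fitted maximal effect; compound exposure lasted 48 h before reading; on the % scale 0 is the no-effect control and ±100 the full control effect; nearly all actives have a fitted effect of over 60% in size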
Giardia FBPA inh-2 = qHTS Assay for Inhibitors of Fructose-1,6-bisphosphate Aldolase from Giardia Lamblia: Primary screen confirmation; actives 5% (n = 1,500); shares compounds with Giardia FBPA inh-1; Potency, µM (top dose mostly 57.5 µM), inactives show at the top dose activity change, negative = inhibition, actives largely listed as inhibitors; purified Giardia aldolase enzyme activity, qHTS; further: potency means the concentration at half of the fitted maximal effect; on the % scale 0 is the no-effect control and ±100 the full control effect; nearly all actives have a fitted effect of over 45% in size
Rabbit FBPA inh = qHTS Assay for Inhibitors of Fructose-1,6-bisphosphate Aldolase from Giardia Lamblia: Rabbit FBPA Selectivity; shares compounds with Giardia FBPA inh-1; Rabbit muscle FBPA enzyme inhibition, selectivity counter-screen; Potency, µM (titrated, usually from 57.5 µM), without a hit: at the highest dose activity, negative = inhibition, actives largely listed as inhibitors; actives 4% (n = 1,500); AID 2794, 2010; further: potency means the concentration at half of the fitted maximal effect; on the % scale 0 is the no-effect control and ±100 the full control effect; nearly all actives have a fitted effect of over 60% in size
GAPDH coupling = qHTS Assay for Inhibitors of Fructose-1,6-bisphosphate Aldolase from Giardia Lamblia: Coupling assay counterscreen confirmation; shares compounds with Giardia FBPA inh-1; GAPDH coupling enzyme counterscreen, biochemical, qHTS; Potency, µM (top dose mostly 57.5 µM), for the others: at the highest dose activity change, negative = inhibition, usual class: inhibitors; actives 6% (n = 1,500); further: potency means the concentration at half of the fitted maximal effect; on the % scale 0 is the no-effect control and ±100 the full control effect; nearly all actives have a fitted effect of over 55% in size
* = called active by the depositor; i = inactive; ? = inconclusive; · = not tested or not shown; [ ] = remark or other dose. Unless noted, the call rests on the fitted dose curve; in most records, active means well fitted curve in the direction sought with a large enough effect; inconclusive means small, poorly fitted or top-dose-only effect, or another doubt; inactive means no such curve, though single readings can be large; an effect the other way counts as inactive or inconclusive.

SMILES	Tb PYK inh	Cycloheximide cs	Sm TGR block	LmPK inhibitor	Giardia FBPA inh-1	Shiga toxin inh	Giardia growth	Mammalian tox	Giardia FBPA inh-2	Rabbit FBPA inh	GAPDH coupling
CCc1nnc(N/N=C/c2c(F)cccc2Cl)n1N	10%	4	4%	-4%	20µM*	10	-26%	1%	-27%	-15%	-13%
CCc1ccc(NC(=O)c2ccc(F)c(S(=O)(=O)NCc3ccc(Cl)c(Cl)c3)c2)cc1	3%	·	1%	·	·	·	·	·	·	·	·
CCOc1ccc(NC(=O)c2nc3nc(C)cc(C(F)F)n3n2)cc1	0%	·	-8%	·	·	·	·	·	·	·	·
O=C(CSc1ncnc2nc[nH]c12)c1ccc(Cl)cc1	-30%	11*	-15%	1%	14µM*	25*	-7%[10.4 µM]	-7%	-1%	-5%	9%
Brc1cccc(OCCCCn2cncn2)c1	14%	9	3%	-11%	28µM*	14	13%	15%	0%	0%	8%
CCCC1CC(C)(/C(C)=N\NC(N)=S)OC1=O (stereo not drawn)	4%	-4	0%	-2%	-19%	-2	·	·	·	·	·
Cc1cccnc1NC(=O)c1ccc(COc2ccccc2)o1	6%	19	-4%	0%	·	29	·	·	·	·	·
CCOc1ccc(N2C(=O)S/C(=C\c3cccn3C)C2=O)cc1	-13%	10	0%	3%	0%	30	·	·	·	·	·
O=C(OCC(F)(F)F)[C@H](O)[C@@H](O)C(=O)OCC(F)(F)F	·	·	·	·	4%	·	·	·	·	·	·
S=c1[nH]c2cc(Cl)c3cccnc3c2o1	?	1	-33%	-4%	3.5µM*	5	-6%[38.3 µM]	-15%	?	?	?
CCCCN(CC)CCCNC(=O)Nc1sc2nc3n(c(=O)c2c1C)CCC(C)CC3 (stereo not drawn)	-1%	·	-1%	·	·	·	·	·	·	·	·
Cc1ccc2nc(SCC(=O)c3cc(C)n(C)c3C)[nH]c2c1	-10%	13	-20%	1%	-5%	28	·	·	·	·	·
CCOn1c(=O)c(-c2ccc(OC)cc2)[n+]([O-])c2ccccc21	0%	2	-7%	-5%	-7%	21	·	·	·	·	·
NNC(=S)NC1CCS(=O)(=O)C1 (stereo not drawn)	-3%	1	-7%	3%	18µM*	-1	29%	11%	-3%	12%	2%
O=C(NC(=S)Nc1ccccc1Cl)c1cncc(Br)c1	-12%	-2	-3%	2%	6.3µM*	-9	?	27%	3%	0%	-11%
COc1ccccc1OCC#CCNC1CCCCC1C (stereo not drawn)	-8%	-4	·	1%	1.6µM*	-7	22%[38.3 µM]	12%	2%	17%	3%
NC(=O)c1c(NC(=O)Cc2ccccc2)sc2c1CCN(Cc1ccccc1)C2	-1%	-4	2%	4%	13µM*	-4	?	-9%	-3%	1%	-24%
O=C(Nc1nnc(C2=COCCO2)o1)c1ccc(S(=O)(=O)N2CCCCC2)cc1	9%	-1	9%	2%[11.5 µM]	16µM*	-6	?	-9%	11%	16%	-1%
O=C(Nn1c(=S)[nH]c2ccccc2c1=O)c1ccncc1	-6%	-3	1%	0%	16µM*	25	-8%	10%	0%	0%	1%
O=C(N/N=C/c1cc(Br)c(Br)o1)c1ccc2c(c1)OCCO2	-7%	28*	11µM*	1%	13µM*	60*	12%	-15%	-8%	-8%	1%
COc1ccc(-c2[nH]c(-c3ccccc3)nc2SCC(=O)Nc2ccc3c(c2)OCCO3)cc1	-21%	·	7%	·	·	·	·	·	·	·	·
CC(C)NC(=O)Nc1cccc(Cl)c1	5%	11	2%	-2%	-1%	24	·	·	·	·	·
CCOP(=S)(OCC)O/N=C(\C#N)c1ccccc1Cl	·	-6	·	·	-3%	9	·	·	·	·	·
CNC(=O)[C@]1(C)C[C@H]1[C@H](NC(=O)[C@]1(C)C[C@H]1[C@H](NC(=O)[C@]1(C)C[C@H]1[C@H](NC(=O)[C@]1(C)C[C@H]1[C@H](NC(=O)OCc1ccccc1)c1ccccc1)c1ccccc1)c1ccccc1)c1ccccc1	·	·	·	·	3%	·	·	·	·	·	·
Cc1cc(C)nc(SCC(=O)NC(=O)c2ccccc2O)n1	-21%	·	·	·	·	·	·	·	·	·	·
Cc1cc(C)cc(NC(=O)CSc2nnc(-c3cc4occc4n3C)n2-c2ccccc2C)c1	0%	·	4%	·	·	·	·	·	·	·	·
O=C(CNC1CC1)Nc1cc(C(F)(F)F)ccc1Cl	1%	13	-12%	-11%	7.9µM*	12	?	-12%	-2%	4%	5%
C/C(CCC1CC(C)(C)OC1=O)=N\NC(N)=S (stereo not drawn)	7%	-2	3%	-5%	18µM*	6	43%	-12%	7%	4%	6%
CC1(C(=O)NC(=S)N(CCC#N)Cc2cccnc2)CC1(Cl)Cl (stereo not drawn)	·	0	6%	-1%	18µM*	-4	-2%[10.4 µM]	5%	7%	7%	11%
Cn1c(SCC(=O)c2ccccc2)nnc1-c1cnccn1	?	27*	-7%	-10%	20µM*	59	17%	-4%	8%	2%	6%
